Screening results (PubChem)
mHTT-CaM PPI inh = mHTT-calmodulin interaction abrogation; 3.6% of 190,000 active; AlphaScreen His-mHTT/GST-CaM binding, luminescence; P42858; inhibition, % at 15 µM;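 further: 0% = both proteins with DMSO and 100% = one protein alone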
Pf apPOL block = Pf-apPOL DNA polymerase inhibition; Recombinant Pf-apPOL, molecular beacon fluorescence, 1.5 h; inhibition, % at 10 µM; 0.25% of 210,000 active; AID 1794808
* marks the source's active call; other numbers are inactive results; / = no result shown; + = active, no number. Shown are actives, neighbours in structure and some others; about 3.6% of the full set was active somewhere. No stated cut-off is given here; in the data, active means inhibition above about 50%; inactive means the rest.

SMILES	mHTT-CaM PPI inh	Pf apPOL block
O=C(CN1C(=O)/C(=C/c2ccc(C(F)(F)F)cc2)Sc2ccccc21)NCc1ccccn1	32	-8
O=C(NCCCN1CCCC1)c1cc2cn(C3CC3)cc2s1	99*	108*
Cc1nn2c(CNC(=O)CCc3ccccc3)c(C)nc2s1	-7	2
CN1c2ccccc2C(C)(C)C12C=Cc1cc(Br)cc([N+](=O)[O-])c1O2 (stereo not given)	/	-499
CCN1CCn2cc(C(=O)NCc3ccc(C(F)(F)F)cc3)nc2C1	97*	-13
COc1cccc2sc(N3CCN(c4ccccc4)CC3)nc12	-15	-18
Nc1nnc(SCC(=O)Nc2ccc3c(c2)OCO3)s1	/	-10
COc1cccc(COc2cn(C)c(C(=O)NC3CCCCCC3)cc2=O)c1	-2	3
O=C1CSC(c2ccccc2)N1c1ccccc1 (stereo not given)	0	-2
C=C(C)C1CC=C(CN2CCN(CC)CC2)CC1 (stereo not given)	2	-4
CC(=CC1CCC(C)C2C1=C(C)CC2O)C(=O)O (stereo not given)	/	-11
CCc1nnc2ccc(NC(=O)Nc3ccc(F)cc3)cn12	0	1
CC(/C=C1\N=C(c2cccc(Br)c2)OC1=O)=C\c1ccccc1	6	-5
CC(=O)Nc1ccc2c(c1)C1C=CCC1C(c1ccc(Br)cc1)N2 (stereo not given)	86*	73*
COCCCNC(=O)C1CCN(c2cnn(Cc3ccccc3)c(=O)c2)CC1	-2	-1
COc1ccc(Nc2cc(N3CCOCC3)c3noc4c3c2C(=O)c2ccccc2-4)cc1	43	1
CNC(=O)c1cc(Nc2nnc(-c3ccc(OC)cc3)c3ccccc23)ccc1OC	50	-30
COc1ccc(N=C2C(=O)N3c4c(cc(C)cc42)C(C)=CC3(C)C)cc1	72*	2
COC(=O)C1CN(CCc2ccccc2)CCS(=O)(=O)N1Cc1ccc(OC)cc1 (stereo not given)	7	-2
COc1ccc(OC)c(S(=O)(=O)n2nnc3cc(Cl)ccc32)c1	100*	-10
COc1cc(C=Nc2ccc(Nc3ccccc3)cc2)ccc1O	92*	-4
COCC1CCCN(CC(=O)NCc2ccc(F)cc2)C1 (stereo not given)	-15	-4
COc1ccc(OC)c(NC(=O)c2c(NC(=O)c3ccccc3F)sc3c2CCCC3)c1	-4	-24
COc1ccccc1NC(=O)C1=C(C)Nc2nc3ccccc3n2C1c1cccc([N+](=O)[O-])c1 (stereo not given)	1	-10
CCCCCCC(=O)N1C/C=C\C(c2ccc(OC)cc2)N(Cc2ccc(F)cc2)C(=O)C1 (stereo not given)	62*	-4
SMILES	mHTT-CaM PPI inh	Pf apPOL block
Cc1cccc2nnc(N3CCC(C(=O)N4CCN(C)CC4)CC3)n12	6	-2
CCN1c2cc(C)ccc2-n2cccc2C12CCN(C(=O)NCc1ccccc1)CC2	81*	-1
Cc1ccc(-c2nn(-c3ccccc3)cc2C2SCC(=O)N2Cc2ccccc2)o1 (stereo not given)	94*	4
Cc1ccc(S(=O)(=O)NCCC2CCN(C(=O)c3ccccc3)CC2)cc1C	35	1
CC(C)(C)c1ccc(-c2nc3cc(N)ccc3o2)cc1	27	-7
CC(C)c1ccc(S(=O)(=O)N2CC=C(c3cn(C)c4ncccc34)CC2)cc1	16	0
COc1ccc(C(C(=O)Nc2ccc3c(c2)OCO3)N(C)C(=O)CNC(C)=O)cc1 (stereo not given)	2	-4
O=C(Nc1ccccc1Oc1ccccc1)c1ccccc1Cl	/	-3
O=c1cc(CO)oc(C(Nc2ncccn2)c2ccc(F)cc2)c1O (stereo not given)	10	-4
COc1cccc(CNc2ccc3cn[nH]c3c2)c1OC	54*	10
Cc1cc(C)c(NC(=O)CN(C)S(=O)(=O)c2ccc3[nH]c4c(c3c2)CCCC4)c(C)c1	38	-4
O=C1CCN(CCc2ccccc2)CCN1CCSc1ccc(Br)cc1	53*	-9
Cc1ccccc1NC1=C(N)C(=O)c2ccccc2C1=O	59*	-8
CC(C)N(C(=O)c1ccccc1F)C(C)C	82*	-6
O=C(NCc1ccccc1)C(=O)Nc1ccccc1F	-6	0
CSc1cccc(NC(=O)N2CCC3(CC2)Nc2cc(F)ccc2-n2cccc23)c1	25	-2
CC(=O)N1N=C(c2ccccc2)CC1c1ccccc1[N+](=O)[O-] (stereo not given)	0	-35
Cc1ccc(N=Cc2cc(Cl)cc([N+](=O)[O-])c2O)cc1	6	11
CCCC1CCC(c2ccc(-c3noc(-c4cccnc4)n3)cc2)CC1 (stereo not given)	-3	-8
CCOC(=O)NN=Cc1csnn1	/	-7
COc1ccc(C2CC(O)(c3ccccc3)Oc3cc(OC)c(OC)c(OC)c32)cc1 (stereo not given)	86*	-2
COc1ccc(N=Cc2[nH]c3ccc(Br)c(Cl)c3c2O)cc1	19	-11
COc1cc(NC(=O)N2CCc3cn(C)c4cccc(c34)C2)cc(OC)c1	-2	-1
Cc1[nH]nc2nc(SCC(=O)NCc3ccco3)n(-c3ccc(Br)cc3)c(=N)c12	80*	-2
COc1cc2c(C)[nH]c(=O)c(CC(=O)Nc3ccccc3)c2cc1OC	65*	-3
SMILES	mHTT-CaM PPI inh	Pf apPOL block
O=C1NC(=O)N(c2ccccc2F)C(=O)/C1=C/c1cn(CC(=O)N2CCCCC2)c2ccccc12	59*	-2
Cc1ccnc(N2CCC(C(=O)Nc3cccc(C)c3C)CC2)n1	-1	-1
Cc1cccc(C(=O)Nc2cnc(-c3ccccc3)nc2)c1	-4	-4
Cc1cc(Br)ccc1NC(=O)CC(C)c1ccccc1 (stereo not given)	-7	-8
COc1cccc2c1OC(c1cccc(F)c1)N1N=C(c3ccco3)CC21 (stereo not given)	32	-17
COCCn1cnc2sc(C(=O)Nc3cccc(C(F)(F)F)c3)c(C)c2c1=O	19	-3
COc1ccc(C=Nc2c(-c3ccco3)nc3ccccn23)cc1OC	33	-6
Oc1c(C=Nc2ccc(Br)cc2)[nH]c2ccc(Br)c(Cl)c12	58*	-7
O=C(NCCCNCCCNC(=O)c1ccc(/C=N/O)nc1)c1ccc(/C=N/O)nc1	+	-3
CC(=O)Nc1nc(N)n(-c2ccccc2)n1	-1	-1
CC1CN(S(=O)(=O)c2ccc3[nH]c4c(c3c2)CCCC4)c2ccccc2O1 (stereo not given)	96*	-4
COCCCNC(=O)c1cnn2c3c(cnc12)CCCCCC3	4	-3
CCN(Cc1ccccc1)S(=O)(=O)c1ccccc1Br	-61	-3
CCC(C)(C)C1CCc2c(sc(NC(=O)c3ccc(F)cc3)c2C(N)=O)C1 (stereo not given)	0	3
CCCN1CCC(=O)N([C@H](COc2ccccc2)Cc2ccccc2)CC1	7	-8
COc1cc(C)c(S(=O)(=O)n2cnc3cc(C)c(C)cc32)cc1C	67*	-3
